Source: PubChem BioAssay (NCI)
This is part of a sample that, as a whole, favours compounds with a hit. Of some 83,000 tested, about 20% had one in any assay.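 The endpoint reported here, percent growth, reads 100 for growth as untreated, 0 for no net growth and -100 for all cells dead.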 A number with no mark means an inactive call. The source made the active and inactive calls. Rule for the calls: active = growth percent below 10; inactive = the rest.

What follows are compounds tested on MDA-MB-468 breast (assay: NCI-60 one-dose screen, 48 h (100 = growth as untreated, 0 = no growth, -100 = all killed)). Settings: 10 µM unless noted.

Structure (SMILES)	growth
CCC1=C(c2ccc(OC)cc2)C(C)Oc2cc(OC(C)=O)ccc21 (configuration not stated)	-14.1% (active)
CSc1ccc2c3c(n(CCCn4ccnc4)c(=O)c2c1)-c1ccccc1C3=O	18.2%
COc1ccc2c(C3=C(c4c[nH]c5ccccc45)C(=O)N(O)C3=O)coc2c1	88.6%
Cc1ccc(/C=C/C(=O)C(=O)/C=C/c2ccc(C)cc2)cc1	110%
O=C1c2c(O)cc(O)cc2OC(c2ccc(O)c(O)c2)C1O (configuration not stated)	112%
C=C(C)[C@@H]1CC[C@]2(COC(=O)c3ccccc3C(=O)O)CC[C@]3(C)[C@H](CC[C@@H]4[C@@]5(C)CCCNC(C)(C)[C@@H]5CC[C@]43C)[C@@H]12	52%
Cc1c(C(=O)NCCC(=O)NO)sc2ncnc(Nc3ccc(F)c(Cl)c3)c12	103%
CCOC(=O)c1c(C(=O)c2cn(C)c3ccc(Br)cc23)c(-c2cn(C)c3ccc(Br)cc23)n(NC(=O)OC(C)(C)C)c1C	41.5% [100 µM]
O=C(Nc1ccc(F)cc1)ON=C1CCCCC1	105% [100 µM]
O=C(Cc1ccc(/C=C/C(=O)c2ncc[nH]2)cc1)Nc1ccc(C(F)(F)F)cc1	15.1%
CCOC(=O)c1c(NC(=O)c2cccc(C(F)(F)F)c2)sc2c3c(ccc12)OCN(C)C3	-67.2% (active)
COc1cc(NCCCN(CC(C)C)C2CCCC2)c2ncccc2c1	15.7%
NC(=O)c1c(NC(=O)c2ccccn2)sc2c1CCC(=O)C2	6.36% (active)
COc1cc2c(cc1OC)-c1ccc3cc4c(cc3c1N(CCN(C)C)C2)OCO4	-30.4% (active)
Cn1c2c(cc(S(=O)(=O)c3ccccc3)c1=O)CCc1c-2cnn1-c1ccc(Cl)cc1	-43% (active)
N=c1c(S(=O)(=O)c2ccccc2)cc2c(=O)n3ccccc3nc2n1CC1CCCO1 (configuration not stated)	121%
COc1cc2c(c(OC)c1OC)CCC(c1cccc(C(=O)Nc3ccc(Br)cc3)c1)O2 (configuration not stated)	38.2%
COc1ccc2c(c1)C(=O)c1c-2c(=O)n(CCCN(C)C)c2cc(OC)c(OC)cc12	44.5%
Cc1ccc2c(n1)C(=O)C(Cl)=C(Nc1ccccc1C(C)C)C2=O	34.9%

Structure (SMILES)	growth
O=C(O)Cc1cccc2ccccc12	121%
CCCCCCCCCCCCNCCCc1ccccc1	13%
O=C1/C(=C/c2ccc(Cl)cc2)N=C(c2ccccc2)N1CCc1cccs1	72.4%
NC(=O)c1cccc(-n2ccc3cc(NC(=O)Nc4ccc(Cl)c(C(F)(F)F)c4)ccc32)n1	47%
CCCCCCCCCCCCCCCCC(C(=O)O)C(O)(CC(=O)O)C(=O)O (configuration not stated)	102%
COc1cc2cc(Oc3ccc(NC(=O)Nc4ccc(Cl)c(Cl)c4)cc3)c(C)nc2cc1OCCN1CCOCC1	33.9%
COc1ccc(Nc2ncc(I)c(NCCCNC(=O)C3CCC3)n2)cc1	-14.9% (active)
CCOC(=O)NNc1cccc(Cl)c1	98.2%
CCOC(=O)c1cc(C(=O)c2ccc(OC)c(OC)c2)n2ccc(-c3ccccn3)cc12	74.9%
C#Cc1ccc(NC(=O)c2ccc(/C=C/C(=O)c3nccn3C)cc2)cc1	-54.6% (active)
CC(C)/C=C/CC[C@](C)(O)[C@H]1CC[C@]2(C)[C@@H]1CC[C@@H]1[C@@]3(C)C/C(=C/c4cccc(C(F)(F)F)c4)C(=O)C(C)(C)[C@@H]3CC[C@]12C	104%
COC(=O)c1c2c(c(C)[n+]([O-])c1C)C(=O)C=C(NCc1ccc(Cl)cc1)C2=O	-67% (active)
CC(C)(C)c1ccc(S(=O)(=O)Oc2ccc(-c3sc4cc(OS(=O)(=O)c5ccc(C(C)(C)C)cc5)ccc4c3C(=O)c3ccc(OCCN4CCCCC4)cc3)cc2)cc1	90%
CC(=O)ON=C1C=CC(=C(C#N)c2ccccc2)C=C1	19%
CC1=CC[C@@H]2C(C)(C)C(=O)CC[C@@]2(C)[C@@H]1COc1ccc2ccc(=O)oc2c1	43.1%
O=C(Nc1ccc(Oc2cccc(Cl)c2)c(Cl)c1)c1cccnc1	-9.21% (active)
COc1ccc(/C(=C\c2ccc3c(c2)OCO3)C(=O)Nc2nc3ccccc3s2)cc1	114%
COc1ccc(-c2cc(/C=C3\C(=O)Nc4ccc(Cl)cc43)[nH]n2)cc1OC	108%
